Tests used:
[1] = target: T1, Serine/threonine-protein kinase 3 (Homo sapiens) (UniProt Q13188); details: at 1 µM
T1 sequence (whole entry): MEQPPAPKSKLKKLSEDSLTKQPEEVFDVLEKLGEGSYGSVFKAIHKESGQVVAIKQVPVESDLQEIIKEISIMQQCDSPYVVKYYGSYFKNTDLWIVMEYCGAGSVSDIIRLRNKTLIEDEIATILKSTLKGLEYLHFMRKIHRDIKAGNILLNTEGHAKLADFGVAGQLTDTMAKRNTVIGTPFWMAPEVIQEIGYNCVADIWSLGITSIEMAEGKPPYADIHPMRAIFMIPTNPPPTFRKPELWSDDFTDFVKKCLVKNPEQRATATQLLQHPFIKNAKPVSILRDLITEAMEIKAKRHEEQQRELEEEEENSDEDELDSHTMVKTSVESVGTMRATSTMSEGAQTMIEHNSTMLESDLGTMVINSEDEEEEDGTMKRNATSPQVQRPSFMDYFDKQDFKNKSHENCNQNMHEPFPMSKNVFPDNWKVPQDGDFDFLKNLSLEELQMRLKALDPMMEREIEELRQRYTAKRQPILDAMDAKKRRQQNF

[2] = target: T1, Serine/threonine-protein kinase 3 (Homo sapiens); details: at 10 µM
[3] = target: Serine/threonine-protein kinase 24 (Homo sapiens) (UniProt Q9Y6E0); details: at 1 µM
Serine/threonine-protein kinase 24 (Homo sapiens), sequence (Q9Y6E0 whole entry, looked up): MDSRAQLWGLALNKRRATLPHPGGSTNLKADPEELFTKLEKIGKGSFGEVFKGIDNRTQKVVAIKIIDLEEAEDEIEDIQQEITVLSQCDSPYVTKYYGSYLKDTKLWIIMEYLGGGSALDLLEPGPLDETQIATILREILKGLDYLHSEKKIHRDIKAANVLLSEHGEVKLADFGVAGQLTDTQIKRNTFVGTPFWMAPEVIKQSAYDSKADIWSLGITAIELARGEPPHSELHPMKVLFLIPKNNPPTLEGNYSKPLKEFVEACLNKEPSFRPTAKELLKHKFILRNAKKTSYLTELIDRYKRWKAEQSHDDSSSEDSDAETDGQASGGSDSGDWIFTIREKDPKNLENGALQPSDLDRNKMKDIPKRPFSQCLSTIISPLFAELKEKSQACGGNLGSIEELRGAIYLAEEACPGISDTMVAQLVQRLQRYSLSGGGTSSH

[4] = target: Serine/threonine-protein kinase 24 (Homo sapiens) (UniProt Q9Y6E0); details: at 10 µM
[5] = target: T2, Tyrosine-protein kinase Mer (Homo sapiens) (UniProt Q12866); details: at 1 µM
T2 sequence (whole entry): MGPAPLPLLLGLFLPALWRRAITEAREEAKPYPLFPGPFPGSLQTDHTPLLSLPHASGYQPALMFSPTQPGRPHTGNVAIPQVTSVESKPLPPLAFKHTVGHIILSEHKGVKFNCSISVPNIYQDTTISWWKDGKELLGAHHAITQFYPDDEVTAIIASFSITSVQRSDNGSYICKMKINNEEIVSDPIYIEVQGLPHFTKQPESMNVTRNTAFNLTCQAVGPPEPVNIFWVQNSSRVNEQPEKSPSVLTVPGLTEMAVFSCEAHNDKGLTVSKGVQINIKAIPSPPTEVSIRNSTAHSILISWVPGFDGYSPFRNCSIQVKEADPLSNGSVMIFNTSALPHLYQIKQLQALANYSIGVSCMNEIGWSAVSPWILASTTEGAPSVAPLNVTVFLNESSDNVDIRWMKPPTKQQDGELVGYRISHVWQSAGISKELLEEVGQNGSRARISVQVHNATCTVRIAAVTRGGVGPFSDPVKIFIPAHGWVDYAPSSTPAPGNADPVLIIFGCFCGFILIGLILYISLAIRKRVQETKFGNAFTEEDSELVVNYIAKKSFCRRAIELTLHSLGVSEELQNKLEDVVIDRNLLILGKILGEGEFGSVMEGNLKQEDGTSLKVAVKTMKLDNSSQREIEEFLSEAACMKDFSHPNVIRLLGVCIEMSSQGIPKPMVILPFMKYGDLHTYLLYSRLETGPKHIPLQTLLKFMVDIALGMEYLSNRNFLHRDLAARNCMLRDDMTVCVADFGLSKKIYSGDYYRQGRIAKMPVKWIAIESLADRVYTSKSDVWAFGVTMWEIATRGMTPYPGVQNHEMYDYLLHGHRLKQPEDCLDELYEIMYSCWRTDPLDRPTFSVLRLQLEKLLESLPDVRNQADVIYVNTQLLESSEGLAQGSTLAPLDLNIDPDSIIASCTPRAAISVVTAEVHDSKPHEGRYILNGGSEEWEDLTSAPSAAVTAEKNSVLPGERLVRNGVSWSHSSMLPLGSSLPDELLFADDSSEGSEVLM

[6] = target: T2, Tyrosine-protein kinase Mer (Homo sapiens); details: at 10 µM
[7] = target: Hepatocyte growth factor receptor (Homo sapiens) (UniProt P08581); details: at 1 µM
Hepatocyte growth factor receptor (Homo sapiens), sequence (P08581 whole entry): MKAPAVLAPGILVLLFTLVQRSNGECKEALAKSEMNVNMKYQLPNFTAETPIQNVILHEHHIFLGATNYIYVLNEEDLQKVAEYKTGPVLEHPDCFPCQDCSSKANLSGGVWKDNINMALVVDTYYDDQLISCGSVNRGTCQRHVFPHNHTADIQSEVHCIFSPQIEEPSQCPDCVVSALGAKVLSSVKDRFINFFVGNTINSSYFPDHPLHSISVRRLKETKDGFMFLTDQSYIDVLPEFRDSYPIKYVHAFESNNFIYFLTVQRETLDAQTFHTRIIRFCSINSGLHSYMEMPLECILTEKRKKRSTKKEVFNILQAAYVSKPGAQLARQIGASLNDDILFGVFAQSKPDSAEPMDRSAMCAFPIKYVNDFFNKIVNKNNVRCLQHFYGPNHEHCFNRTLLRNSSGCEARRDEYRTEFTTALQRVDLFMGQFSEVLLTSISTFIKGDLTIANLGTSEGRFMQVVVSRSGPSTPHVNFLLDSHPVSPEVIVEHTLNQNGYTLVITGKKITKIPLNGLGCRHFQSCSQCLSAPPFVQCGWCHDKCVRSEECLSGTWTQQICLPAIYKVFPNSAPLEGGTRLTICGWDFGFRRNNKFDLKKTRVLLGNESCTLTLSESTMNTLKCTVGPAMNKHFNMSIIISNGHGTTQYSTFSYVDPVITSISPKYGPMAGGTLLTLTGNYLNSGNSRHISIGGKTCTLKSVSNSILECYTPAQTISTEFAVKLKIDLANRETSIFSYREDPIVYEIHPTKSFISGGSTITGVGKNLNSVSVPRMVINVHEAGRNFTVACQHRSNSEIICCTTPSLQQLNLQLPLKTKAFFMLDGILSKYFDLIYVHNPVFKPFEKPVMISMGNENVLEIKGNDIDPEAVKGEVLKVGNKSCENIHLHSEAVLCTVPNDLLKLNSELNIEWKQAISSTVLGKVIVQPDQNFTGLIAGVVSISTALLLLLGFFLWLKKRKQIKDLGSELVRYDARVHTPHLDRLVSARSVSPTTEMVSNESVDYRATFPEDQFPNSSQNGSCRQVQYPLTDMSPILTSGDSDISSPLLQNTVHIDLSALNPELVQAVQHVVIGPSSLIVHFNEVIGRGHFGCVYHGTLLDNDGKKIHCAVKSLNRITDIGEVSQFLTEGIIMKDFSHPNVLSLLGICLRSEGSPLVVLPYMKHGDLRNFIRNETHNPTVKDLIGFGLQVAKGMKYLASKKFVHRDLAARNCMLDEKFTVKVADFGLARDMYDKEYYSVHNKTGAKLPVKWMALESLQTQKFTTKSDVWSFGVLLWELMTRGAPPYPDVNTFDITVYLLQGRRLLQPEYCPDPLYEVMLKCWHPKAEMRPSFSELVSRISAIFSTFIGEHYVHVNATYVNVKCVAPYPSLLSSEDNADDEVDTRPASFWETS

[8] = target: Hepatocyte growth factor receptor (Homo sapiens) (UniProt P08581); details: at 10 µM
[9] = target: MAP kinase-interacting serine/threonine-protein kinase 2 (Homo sapiens) (UniProt Q9HBH9); details: at 1 µM
MAP kinase-interacting serine/threonine-protein kinase 2 (Homo sapiens), sequence (Q9HBH9 whole entry, looked up): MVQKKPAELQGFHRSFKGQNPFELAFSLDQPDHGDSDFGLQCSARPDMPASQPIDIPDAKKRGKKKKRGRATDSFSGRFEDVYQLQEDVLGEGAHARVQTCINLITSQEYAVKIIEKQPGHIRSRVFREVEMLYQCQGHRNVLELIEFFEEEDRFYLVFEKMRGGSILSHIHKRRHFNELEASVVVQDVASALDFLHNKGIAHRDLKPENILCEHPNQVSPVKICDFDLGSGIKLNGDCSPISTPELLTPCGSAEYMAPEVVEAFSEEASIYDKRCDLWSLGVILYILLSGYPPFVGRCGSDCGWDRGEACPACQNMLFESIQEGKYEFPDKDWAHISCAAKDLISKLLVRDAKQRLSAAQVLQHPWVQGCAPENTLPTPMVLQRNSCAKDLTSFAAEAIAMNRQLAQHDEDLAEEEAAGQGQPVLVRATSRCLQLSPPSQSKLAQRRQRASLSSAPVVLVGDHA

[10] = target: MAP kinase-interacting serine/threonine-protein kinase 2 (Homo sapiens) (UniProt Q9HBH9); details: at 10 µM
[11] = target: T3, Muscle, skeletal receptor tyrosine-protein kinase (Homo sapiens) (UniProt O15146); details: at 1 µM
T3 sequence (whole entry): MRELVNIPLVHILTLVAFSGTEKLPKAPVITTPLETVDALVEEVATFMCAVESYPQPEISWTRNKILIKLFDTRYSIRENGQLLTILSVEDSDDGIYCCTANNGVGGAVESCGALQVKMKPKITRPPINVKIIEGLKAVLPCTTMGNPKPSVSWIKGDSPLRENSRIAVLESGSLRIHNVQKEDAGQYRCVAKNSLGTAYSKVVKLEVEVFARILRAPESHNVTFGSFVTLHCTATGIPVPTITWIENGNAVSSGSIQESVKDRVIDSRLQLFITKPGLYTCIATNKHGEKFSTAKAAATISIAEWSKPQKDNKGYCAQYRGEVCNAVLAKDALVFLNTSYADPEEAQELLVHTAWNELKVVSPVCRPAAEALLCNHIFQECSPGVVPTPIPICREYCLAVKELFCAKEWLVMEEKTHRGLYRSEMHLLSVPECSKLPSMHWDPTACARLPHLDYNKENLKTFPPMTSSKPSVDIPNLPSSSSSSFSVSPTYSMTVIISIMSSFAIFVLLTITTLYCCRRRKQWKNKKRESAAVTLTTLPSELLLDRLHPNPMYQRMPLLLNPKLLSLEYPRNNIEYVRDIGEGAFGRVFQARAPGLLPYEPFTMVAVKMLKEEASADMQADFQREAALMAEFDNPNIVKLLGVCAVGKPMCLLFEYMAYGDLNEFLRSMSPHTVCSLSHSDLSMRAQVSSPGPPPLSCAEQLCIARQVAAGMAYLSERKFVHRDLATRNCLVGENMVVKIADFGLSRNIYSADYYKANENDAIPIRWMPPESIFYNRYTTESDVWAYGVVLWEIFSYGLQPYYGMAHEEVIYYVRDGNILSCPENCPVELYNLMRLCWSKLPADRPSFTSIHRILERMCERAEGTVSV

[12] = target: T3, Muscle, skeletal receptor tyrosine-protein kinase (Homo sapiens); details: at 10 µM
[13] = target: T4, Serine/threonine-protein kinase Nek11 (Homo sapiens) (UniProt Q8NG66); details: at 1 µM
T4 sequence (whole entry): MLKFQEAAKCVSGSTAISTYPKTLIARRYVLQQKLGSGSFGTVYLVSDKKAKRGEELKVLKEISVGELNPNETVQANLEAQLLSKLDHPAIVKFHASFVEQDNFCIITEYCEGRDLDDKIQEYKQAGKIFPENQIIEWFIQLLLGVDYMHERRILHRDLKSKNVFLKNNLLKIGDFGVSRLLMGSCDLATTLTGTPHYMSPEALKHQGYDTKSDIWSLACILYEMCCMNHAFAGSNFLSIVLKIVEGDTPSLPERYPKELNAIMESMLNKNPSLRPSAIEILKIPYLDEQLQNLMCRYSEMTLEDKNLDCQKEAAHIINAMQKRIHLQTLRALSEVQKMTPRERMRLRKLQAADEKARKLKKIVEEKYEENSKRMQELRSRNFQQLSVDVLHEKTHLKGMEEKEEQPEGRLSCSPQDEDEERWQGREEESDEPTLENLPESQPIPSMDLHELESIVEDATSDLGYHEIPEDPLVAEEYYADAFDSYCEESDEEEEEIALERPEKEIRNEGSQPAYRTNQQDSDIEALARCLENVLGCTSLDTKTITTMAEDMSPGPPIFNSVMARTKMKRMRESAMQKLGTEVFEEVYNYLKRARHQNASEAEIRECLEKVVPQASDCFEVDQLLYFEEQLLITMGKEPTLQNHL

[14] = target: T4, Serine/threonine-protein kinase Nek11 (Homo sapiens); details: at 10 µM
[15] = target: T5, Serine/threonine-protein kinase Nek2 (Homo sapiens) (UniProt P51955); details: at 1 µM
T5 sequence (whole entry): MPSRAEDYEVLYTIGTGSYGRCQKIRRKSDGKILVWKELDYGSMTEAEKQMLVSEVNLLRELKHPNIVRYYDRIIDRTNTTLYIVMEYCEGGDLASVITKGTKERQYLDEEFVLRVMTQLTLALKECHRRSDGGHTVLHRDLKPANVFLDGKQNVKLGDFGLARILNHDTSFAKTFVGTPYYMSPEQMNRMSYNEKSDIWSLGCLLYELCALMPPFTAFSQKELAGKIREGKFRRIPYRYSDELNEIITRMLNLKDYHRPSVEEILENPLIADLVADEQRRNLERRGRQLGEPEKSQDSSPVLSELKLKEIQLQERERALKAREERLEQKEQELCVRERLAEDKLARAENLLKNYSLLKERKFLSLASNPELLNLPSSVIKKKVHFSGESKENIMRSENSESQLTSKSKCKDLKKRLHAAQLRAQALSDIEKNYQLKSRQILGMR

[16] = target: T5, Serine/threonine-protein kinase Nek2 (Homo sapiens); details: at 10 µM
[17] = target: T6, Serine/threonine-protein kinase Nek3 (Homo sapiens) (UniProt P51956); details: at 1 µM
T6 sequence (whole entry): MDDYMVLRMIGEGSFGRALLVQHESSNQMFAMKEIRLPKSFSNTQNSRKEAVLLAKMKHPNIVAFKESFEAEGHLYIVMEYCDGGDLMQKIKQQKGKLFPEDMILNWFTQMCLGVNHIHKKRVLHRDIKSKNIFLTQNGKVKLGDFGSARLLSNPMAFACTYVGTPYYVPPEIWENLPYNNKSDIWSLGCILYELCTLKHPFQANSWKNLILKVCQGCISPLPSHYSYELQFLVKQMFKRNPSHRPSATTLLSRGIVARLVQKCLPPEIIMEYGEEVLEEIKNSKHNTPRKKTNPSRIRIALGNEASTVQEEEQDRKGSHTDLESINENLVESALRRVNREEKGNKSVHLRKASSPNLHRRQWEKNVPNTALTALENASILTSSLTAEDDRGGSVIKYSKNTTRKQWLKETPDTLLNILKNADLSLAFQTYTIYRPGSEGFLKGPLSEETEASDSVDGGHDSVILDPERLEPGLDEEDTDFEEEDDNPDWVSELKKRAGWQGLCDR

[18] = target: T6, Serine/threonine-protein kinase Nek3 (Homo sapiens); details: at 10 µM
[19] = target: Serine/threonine-protein kinase tousled-like 2 (Homo sapiens) (UniProt Q86UE8); details: at 1 µM
Serine/threonine-protein kinase tousled-like 2 (Homo sapiens), sequence (Q86UE8 whole entry, looked up): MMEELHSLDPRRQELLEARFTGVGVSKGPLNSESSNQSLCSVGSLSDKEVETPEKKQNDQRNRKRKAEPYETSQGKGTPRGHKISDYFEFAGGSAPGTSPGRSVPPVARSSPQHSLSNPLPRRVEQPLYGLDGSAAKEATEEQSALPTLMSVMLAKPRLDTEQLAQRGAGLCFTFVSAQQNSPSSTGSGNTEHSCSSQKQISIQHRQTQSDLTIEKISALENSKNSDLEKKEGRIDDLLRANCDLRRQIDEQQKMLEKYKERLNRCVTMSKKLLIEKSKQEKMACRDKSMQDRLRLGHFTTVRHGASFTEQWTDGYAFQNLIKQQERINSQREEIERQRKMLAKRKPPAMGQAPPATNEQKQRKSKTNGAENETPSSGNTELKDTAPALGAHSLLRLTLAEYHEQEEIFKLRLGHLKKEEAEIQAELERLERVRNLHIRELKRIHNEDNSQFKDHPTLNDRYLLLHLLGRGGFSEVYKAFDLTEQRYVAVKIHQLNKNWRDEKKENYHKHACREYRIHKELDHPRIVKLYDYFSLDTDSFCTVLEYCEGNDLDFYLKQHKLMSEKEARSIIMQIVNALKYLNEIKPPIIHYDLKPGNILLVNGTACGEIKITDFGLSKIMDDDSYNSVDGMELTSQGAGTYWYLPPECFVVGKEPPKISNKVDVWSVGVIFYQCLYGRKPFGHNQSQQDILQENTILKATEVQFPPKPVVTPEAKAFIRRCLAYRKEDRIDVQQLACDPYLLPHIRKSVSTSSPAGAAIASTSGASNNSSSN

[20] = target: Serine/threonine-protein kinase tousled-like 2 (Homo sapiens) (UniProt Q86UE8); details: at 10 µM

Row | SMILES | residual activity [1] | residual activity [2] | residual activity [3] | residual activity [4] | residual activity [5] | residual activity [6] | residual activity [7] | residual activity [8] | residual activity [9] | residual activity [10] | residual activity [11] | residual activity [12] | residual activity [13] | residual activity [14] | residual activity [15] | residual activity [16] | residual activity [17] | residual activity [18] | residual activity [19] | residual activity [20]
1 | CCN(CC)CCCCN1c2ccccc2Oc2ccc(Cl)cc21 | 118% | 112% | 85% | 99% | 110% | 62% | 128% | 108% | 107% | 84% | 129% | 97% | 80% | 113% | 85% | 112% | 110% | 111% | 111% | 91%
2 | Cc1cc(Nc2nc(-c3ccccc3)nc3ccccc23)n[nH]1 | 55% | 11% | 59% | 10% | 19% | 1% | 94% | 65% |  | 61% | 21% | 4% | 66% | 50% |  | 66% | 76% | 78% | 62% | 17%
3 | COc1cc2ncc(-c3ccccc3)nc2cc1OC |  | 100% | 65% | 71% |  | 62% | 92% | 68% |  |  |  |  | 87% |  | 94% | 100% | 125% | 85% |  | 
4 | N#CC(C#N)=C(N)/C(C#N)=C/c1ccc(O)cc1 |  |  | 71% | 67% |  |  |  | 138% |  | 50% |  | 82% | 75% | 97% | 91% | 100% |  |  | 100% | 95%
5 | CO[C@H]1[C@@H](OC)C[C@H](C)[C@@H](OC)C2=CC(=O)C=C(NC(=O)/C(C)=C/C=C/[C@H](OC)[C@@H](OC(N)=O)/C(C)=C/[C@@H]1C)C2=O | 110% | 102% | 68% | 72% | 105% | 93% | 114% | 82% | 104% | 107% | 104% | 85% | 97% | 97% | 95% | 84% | 101% | 76% | 90% | 95%
6 | Cn1cc(/C=C2\C(=O)Nc3ccc(S(N)(=O)=O)cc32)c2ccccc21 | 27% | 6% | 69% | 63% | 22% | 16% | 84% |  | 80% | 72% | 69% | 28% | 83% | 90% | 79% | 26% | 72% | 19% | 87% | 43%
7 | CN(C)c1ccc(/C=C2\C(=O)Nc3ccccc32)cc1 | 108% |  | 66% | 49% | 51% | 36% | 112% | 107% | 107% | 95% | 94% | 25% | 90% | 90% | 94% | 113% | 111% | 75% | 98% | 97%
8 | CC(=O)c1ccc(N2CCOCC2)cc1O |  |  | 70% | 71% |  |  |  |  | 105% | 96% | 105% | 81% |  |  | 84% | 104% |  | 77% | 103% | 95%
9 | O=[N+]([O-])c1ccc(-c2nc(-c3ccc(F)cc3)c(-c3ccncc3)[nH]2)cc1 | 110% | 99% | 83% | 82% | 101% | 107% | 128% | 98% | 109% | 106% | 102% | 92% | 57% | 75% | 99% | 100% | 90% | 92% | 107% | 101%

— ChEMBL document CHEMBL2218924, “A broad activity screen in support of a chemogenomic map for kinase signalling research and drug discovery” (Biochem J, 2013)
